From PubChem BioAssay come the findings set out here.

Assay [1] in a line: antimalarial activity against Dd2 strain (AID 2302;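 active = growth inhibition above 50% at the single 2 µM test dose, taken to imply half-maximal potency below 2 µM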;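 note: 0% = DMSO untreated growth and 100% = chloroquine plus artemisinin killed control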). To be noted: P. falciparum Dd2 in RBCs, LDH growth readout, 72 h; at 2 µM; active compounds read high.
The nature of assay [2]: HepG2 cytotoxicity, primary screen, cytotoxicity control for P. falciparum antimalarial project, cell-based, ATP luminescence (AID 2303;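 active = inhibition above 50%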;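 note: 0% = DMSO wells and 100% = digitonin-killed cells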). Conditions: HepG2 viability, 24-48 h, at 10 µM, active compounds read high.
Assay [3] addresses L-lactate dehydrogenase (Plasmodium falciparum (isolate CDC / Honduras)) (UniProt Q27743). In words: PfLDH activity inhibition – cell lysate, 3D7 strain, counter-screen for P. falciparum growth inhibition project (AID 2304).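 Note: 0% = vehicle and 100% = reference inhibitor.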 Conditions: P. falciparum 3D7 crude extract, LDH APAD/NBT absorbance; at 2 µM; active compounds read high. (In general: Counterscreens check selectivity or assay interference.)

A short description of assay [4]: inhibition of 3D7 malaria parasite growth – strain 3D7 (AID 2306).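 Note: 0% = DMSO wells and 100% = chloroquine plus artemisinin control wells.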 To be noted: P. falciparum 3D7 erythrocytic growth, LDH absorbance, 72 h; at 2 µM; active compounds read high.
For assay [5], the target named is Calcium-dependent protein kinase 1 (Plasmodium falciparum (isolate 3D7)) (UniProt P62344). In words: PfCDPK1 kinase inhibitors, biochemical, TCAMS library (AID 1159585; cut-off not given, nearly all actives have IC50 up to about 0.98 µM;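 note: inhibitors leave more ATP so luminescence rises with inhibition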). Conditions: recombinant PfCDPK1, Kinase-Glo ATP depletion luminescence. In general terms: Kinase-Glo reads ATP consumption through a luciferase reaction.
Chain of Calcium-dependent protein kinase 1 (Plasmodium falciparum (isolate 3D7)) (P62344 whole entry, looked up): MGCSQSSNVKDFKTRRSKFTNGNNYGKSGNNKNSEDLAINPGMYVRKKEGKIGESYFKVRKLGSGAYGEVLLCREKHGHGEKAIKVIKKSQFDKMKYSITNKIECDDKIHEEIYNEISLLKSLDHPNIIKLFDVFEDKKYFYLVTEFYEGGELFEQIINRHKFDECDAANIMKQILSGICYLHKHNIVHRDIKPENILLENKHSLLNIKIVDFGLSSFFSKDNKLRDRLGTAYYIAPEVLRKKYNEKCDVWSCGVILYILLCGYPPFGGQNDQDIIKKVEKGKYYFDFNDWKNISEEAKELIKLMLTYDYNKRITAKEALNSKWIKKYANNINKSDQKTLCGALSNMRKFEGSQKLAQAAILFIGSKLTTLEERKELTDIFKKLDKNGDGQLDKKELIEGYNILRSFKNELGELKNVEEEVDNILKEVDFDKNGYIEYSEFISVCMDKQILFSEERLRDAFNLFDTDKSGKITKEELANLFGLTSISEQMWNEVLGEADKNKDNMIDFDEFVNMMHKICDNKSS
The target in assay [6] is Plasmodium falciparum protein kinase 6 (PK6, PF3D7_1337100) (UniProt Q8IDW1). In words: PfPK6 kinase inhibitors, biochemical, TCAMS library (AID 1159586). Conditions: recombinant PfPK6, Kinase-Glo ATP depletion luminescence.
Chain of Plasmodium falciparum protein kinase 6 (PK6, PF3D7_1337100) (Q8IDW1 1-305): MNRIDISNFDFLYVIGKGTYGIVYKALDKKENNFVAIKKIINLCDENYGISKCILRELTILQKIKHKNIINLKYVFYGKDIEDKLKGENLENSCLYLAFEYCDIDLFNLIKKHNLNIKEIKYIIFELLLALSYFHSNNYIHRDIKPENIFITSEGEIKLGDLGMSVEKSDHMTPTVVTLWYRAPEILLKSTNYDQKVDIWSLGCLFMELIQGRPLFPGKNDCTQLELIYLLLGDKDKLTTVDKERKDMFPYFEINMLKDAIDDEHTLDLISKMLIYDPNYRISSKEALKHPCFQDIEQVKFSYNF
Assay [7] has as its target Protein kinase 7 (PK7), Plasmodium falciparum 3D7 (PF3D7_0213400) (UniProt Q7YTF7). In words: inhibition of Plasmodium PK7 catalytic activity – biochemical, TCAMS antimalarial set, Kinase-Glo luminescence (AID 1159587). Conditions: recombinant PfPK7, Kinase-Glo ATP depletion luminescence.
Assay [8] addresses Calcium-dependent protein kinase 4 (Plasmodium falciparum (isolate 3D7)) (UniProt Q8IBS5). The experiment in a line: PfCDPK4 kinase inhibitors, biochemical, TCAMS library (AID 1159588; cut-off not given, nearly all actives have IC50 up to about 0.91 µM). To be noted: recombinant PfCDPK4, Kinase-Glo ATP depletion luminescence.

Each structure is given as a SMILES string. Values without a mark were called inactive. For part of these data: Results with a measured potency or affinity are listed apart. Calls of active or inactive are those of the source. Unless noted, the rule behind the calls is not given here.

The inhibition is the change of the read-out against control, counted positive when it falls.

Chain of Protein kinase 7 (PK7), Plasmodium falciparum 3D7 (PF3D7_0213400) (Q7YTF7 1-343): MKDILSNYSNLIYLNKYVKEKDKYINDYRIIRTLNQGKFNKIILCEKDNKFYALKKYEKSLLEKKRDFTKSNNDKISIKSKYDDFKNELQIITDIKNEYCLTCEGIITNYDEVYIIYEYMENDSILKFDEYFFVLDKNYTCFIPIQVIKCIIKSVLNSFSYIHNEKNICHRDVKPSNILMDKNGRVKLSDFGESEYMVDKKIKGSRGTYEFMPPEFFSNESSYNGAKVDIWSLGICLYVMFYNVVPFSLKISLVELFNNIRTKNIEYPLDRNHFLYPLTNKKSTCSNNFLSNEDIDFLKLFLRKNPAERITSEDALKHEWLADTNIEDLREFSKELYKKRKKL
Chain of L-lactate dehydrogenase (Plasmodium falciparum (isolate CDC / Honduras)) (Q27743 whole entry, looked up): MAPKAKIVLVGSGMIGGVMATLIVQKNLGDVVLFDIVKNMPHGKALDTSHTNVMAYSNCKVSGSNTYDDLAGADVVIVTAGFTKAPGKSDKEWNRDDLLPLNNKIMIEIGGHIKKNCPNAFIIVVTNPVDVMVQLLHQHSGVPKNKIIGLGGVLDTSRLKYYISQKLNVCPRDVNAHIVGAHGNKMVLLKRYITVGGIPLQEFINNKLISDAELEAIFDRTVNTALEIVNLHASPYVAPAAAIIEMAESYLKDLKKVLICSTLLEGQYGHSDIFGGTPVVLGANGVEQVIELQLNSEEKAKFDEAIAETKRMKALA
Chain of Calcium-dependent protein kinase 4 (Plasmodium falciparum (isolate 3D7)) (Q8IBS5 whole entry, looked up): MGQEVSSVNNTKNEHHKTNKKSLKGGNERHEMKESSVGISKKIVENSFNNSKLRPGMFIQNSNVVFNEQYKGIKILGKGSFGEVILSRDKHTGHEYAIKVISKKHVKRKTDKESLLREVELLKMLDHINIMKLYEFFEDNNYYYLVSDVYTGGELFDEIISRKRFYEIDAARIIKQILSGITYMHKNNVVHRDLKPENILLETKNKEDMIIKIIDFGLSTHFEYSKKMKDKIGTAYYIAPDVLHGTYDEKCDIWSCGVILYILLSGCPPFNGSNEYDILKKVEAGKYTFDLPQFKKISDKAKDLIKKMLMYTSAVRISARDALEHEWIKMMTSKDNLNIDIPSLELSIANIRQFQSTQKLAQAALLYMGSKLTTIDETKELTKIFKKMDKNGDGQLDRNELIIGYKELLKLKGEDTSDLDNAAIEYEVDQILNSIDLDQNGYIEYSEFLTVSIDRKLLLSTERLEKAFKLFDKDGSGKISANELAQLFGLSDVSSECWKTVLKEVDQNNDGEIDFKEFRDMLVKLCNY

As to `c1ccc(-c2nnc(-c3ccccn3)nc2NC2CCCCC2)cc1`, the growth inhibition in assay [1] was 80% (active); in assay [4], 97% (active). In addition, the inhibition in assay [2] is 74% (active); in assay [3], 6%. For the same molecule, the outcome in assay [5], in assay [6], in assay [7] and in assay [8] was inactive.

Regarding `CNCc1ccc(-c2cccc(CNCc3ccc(-c4ccccc4)cc3)c2)c(C(=O)OC)c1`, the growth inhibition in assay [1] is 19%; in assay [4] it was 92% (active). Also, the inhibition in assay [2] was 25%; in assay [3] it was 3%. Also, the outcome in assay [5], in assay [6], in assay [7] and in assay [8] was inactive.

Take `COc1ccccc1N(C)CCNc1cc(C)nc(Nc2ccc(C)cc2)n1`: the growth inhibition in assay [1] is 25%; in assay [4] it was 93% (active). For the same molecule, the inhibition in assay [2] was 9%; in assay [3] it was 0%. Also, the outcome in assay [5], in assay [6], in assay [7] and in assay [8] was inactive.

For `O=c1cc(NCCCNC2CCOc3c(I)cc(Cl)cc32)[nH]c2ccccc12` (centres undefined), the growth inhibition in assay [1] is 48%; in assay [4] it was 96% (active). Further, the inhibition in assay [2] was -10%; in assay [3], -1%. For the same molecule, the outcome in assay [5], in assay [6], in assay [7] and in assay [8] was inactive.

In the case of `Cc1cc(NC(=O)NCCN2CCC(NC(=O)c3ccc(Cl)cc3)CC2)c2ccccc2n1`, the growth inhibition is 54% (active) in assay [1] and 90% (active) in assay [4]. Moreover, the inhibition in assay [2] was -4%; in assay [3], -2%. The outcome in assay [5], in assay [6], in assay [7] and in assay [8] was inactive.

`COc1ccc(NC(=O)Nc2cccc(-c3cccc(-c4nc5ccc(F)cc5[nH]4)c3)c2)cc1`: the growth inhibition is 39% in assay [1] and 99% (active) in assay [4]. Moreover, the inhibition in assay [2] was 59% (active); in assay [3], 5%. Moreover, the outcome in assay [5], in assay [6], in assay [7] and in assay [8] was inactive.

Consider `CCOC(=O)c1cc(C(=O)NCCCCN2CCC(c3cn(C)c4ccccc34)CC2)ccc1-c1ccc(C(F)(F)F)cc1`, for which the growth inhibition in assay [1] is 6%; in assay [4], 91% (active). For the same molecule, the figures for the inhibition in assay [2] and in assay [3] were 25% and -3%, respectively. Moreover, the result in assay [5], in assay [6], in assay [7] and in assay [8] was inactive.

On to `CC(=O)Nc1ccc(-c2nc3ccc(-c4nc5ccc(NC(C)=O)cc5[nH]4)cc3[nH]2)cc1`, for which the growth inhibition in assay [1] and in assay [4] was 99% (active) each time. The inhibition in assay [2] is -13%; in assay [3] it was -2%. The result in assay [5], in assay [6], in assay [7] and in assay [8] was inactive.

On to `CCCCOc1cc(OC)c2ccccc2c1CCNCCCCNCCc1c(OCCCC)cc(OC)c2ccccc12`, for which the growth inhibition in assay [1] and in assay [4] was 82% (active) in each case. Further, the inhibition in assay [2] is 100% (active); in assay [3], -6%. For the same molecule, the outcome in assay [5], in assay [6], in assay [7] and in assay [8] was inactive.

Turning to `CCNc1cc(C(=O)N[C@@H](Cc2ccccc2)[C@H](O)CNC2(C)CCCCC2)cc(N2CCCCS2(=O)=O)c1`, the growth inhibition in assay [1] is 98% (active); in assay [4], 100% (active). Besides, the values for the inhibition in assay [2] and in assay [3] were 13% and 2%, respectively. The result in assay [5], in assay [6], in assay [7] and in assay [8] was inactive.

For the molecule `Clc1cc(Cl)cc(Nc2ccnc(Nc3cc(Cl)cc(Cl)c3)n2)c1`, the growth inhibition was 73% (active) in assay [1] and 99% (active) in assay [4]. Moreover, the inhibition in assay [2] was 11%; in assay [3], -1%. Moreover, the result in assay [5], in assay [6], in assay [7] and in assay [8] was inactive.

Turning to `Cc1cccn2c(=O)c3cc(C(=O)NCCN4CCOCC4)c(=N)n(CCc4ccccc4)c3nc12`, the growth inhibition was 85% (active) in assay [1] and 100% (active) in assay [4]. The inhibition in assay [2] was 13%; in assay [3], 1%. Further, the result in assay [5], in assay [6], in assay [7] and in assay [8] was inactive.

Regarding `COc1ccc2ncc(C#N)c(CCN3[C@@H]4CC[C@H]3CC(NCc3ccc5c(n3)NC(=O)CS5)C4)c2c1` (some centres undefined), the growth inhibition in assay [1] was 27%; in assay [4] it was 95% (active). In addition, the inhibition is 6% in assay [2] and -1% in assay [3]. The outcome in assay [5], in assay [6], in assay [7] and in assay [8] was inactive.

Turning to `N=C(N)c1ccc(NC(=O)c2cc(Sc3ccc(O)c(C(=O)Nc4ccc(C(=N)N)cc4)c3)ccc2O)cc1`, the growth inhibition in assay [1] is 87% (active); in assay [4], 93% (active). The inhibition in assay [2] was 11%; in assay [3], 2%. For the same molecule, the outcome in assay [5], in assay [6], in assay [7] and in assay [8] was inactive.

Turning to `Cc1cc(OC(C)C(=O)N2CCc3ccccc32)ccc1Cl` (centres undefined), the growth inhibition is 54% (active) in assay [1] and 89% (active) in assay [4]. In addition, the results for the inhibition in assay [2] and in assay [3] were 20% and 6%, respectively. The outcome in assay [5], in assay [6], in assay [7] and in assay [8] was inactive.

As for `Oc1ccc(CCNc2nc(NCCOc3cccc4ccccc34)nc(N3CCNCC3)n2)cc1`, the growth inhibition was 8% in assay [1] and 96% (active) in assay [4]. Besides, the inhibition in assay [2] is 21%; in assay [3], 1%. In addition, the outcome in assay [5], in assay [6], in assay [7] and in assay [8] was inactive.

On to `FC(F)(F)c1ccc2nc(-c3ccc(-c4cccc(CNCCc5cccnc5)c4)s3)[nH]c2c1`, for which the results for the growth inhibition in assay [1] and in assay [4] were 98% (active) and 101% (active), respectively. For the same molecule, the inhibition is 26% in assay [2] and -3% in assay [3]. The result in assay [5], in assay [6], in assay [7] and in assay [8] was inactive.

Turning to `O=C(CSc1ccccn1)Nc1c(F)cccc1F`, the growth inhibition is -5% in assay [1] and 88% (active) in assay [4]. Moreover, the inhibition in assay [2] is -2%; in assay [3], 1%. Moreover, the result in assay [5], in assay [6], in assay [7] and in assay [8] was inactive.
